# In the supplement of paper PMC10338343:
# ± gives the standard deviation.
# Experiments:
# [1] = tested on: MILI (PIWIL2) piRISC loaded with piRNA #1 (26 nt); assay: pre-steady-state target cleavage rate (min^-1); guide: piRNA #1 5'p-UGAGGUAGUAGGUUGUAUAGUAUCCA; higher = faster piRNA-guided slicing of the target; settings: auxiliary factor: 500 nM mouse GTSF1
# Summary of the method: (§1)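 The pre-steady-state cleavage rate was obtained by Cleave-'n-Seq with a burst-and-steady-state fit. A transcribed, DNA-blocked target RNA library (0.1 nM) was mixed with 1 nM active affinity-purified piRISC carrying one synthetic guide, with or without 500 nM GTSF1 partner protein, in HEPES–potassium acetate buffer at 33 °C for 0–8 or 0–960 min. Uncleaved targets were sequenced and normalised to depth and to weakly complementary targets, with three trials pooled and k3 capped at 0.0001 min^-1.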
# [2] = tested on: EfPiwi piRISC loaded with piRNA #1 (26 nt); assay: pre-steady-state target cleavage rate (min^-1); auxiliary factor: 500 nM Ephydatia muelleri Gtsf1; guide: piRNA #1 5'p-UGAGGUAGUAGGUUGUAUAGUAUCCA; MIWI and MILI are mouse PIWI proteins and EfPiwi is from a freshwater sponge; tags in brackets are library labels; higher = faster piRNA-guided slicing of the target
# Summary of the method: as §1
Sequence,pre-steady-state target cleavage rate [1],pre-steady-state target cleavage rate [2]
GGAGUGGAUACUAUACUACCUACAACCUCA,0.117 ± 0.0096,0.00209 ± 0.0019
GGAGACCUUACUUAUACAACCUACUACCUCA,0.0994 ± 0.014,0.00736 ± 0.0041
GGAGACCUAACUAUACAACCUAGUACCUCA,0.016 ± 0.0088,0.00385 ± 0.0021
GGAGACGAUACUAUACAACCAACAACCUCA,0.00726 ± 0.0036,0.00278 ± 0.0019
GGAGUGGAUACUAUACAACCUCCUACCUCA,0.0339 ± 0.0035,0.0053 ± 0.0019
GGAGUGCAUACUAUACUACCUACUACCUCA,0.161 ± 0.0089,0.00588 ± 0.0029
GGAGUGGAAACUAUACAACCUACUACCUCA,0.225 ± 0.02,0.0504 ± 0.018
GGAGACCUUACUAUACAACCUACGACCUCA,0.113 ± 0.012,0.00282 ± 0.0024
GGAGUGGAUACUAUACAGCCUACUACCUCA,0.147 ± 0.0093,0.216 ± 0.073
GGAGUGGAUAGAAUACAACCUACUACCUCA,0.156 ± 0.014,0.0062 ± 0.0044
GGAGUGUAUACUAUACAACCUACUACCUCA,0.167 ± 0.0094,0.0133 ± 0.0057
GGAGUGGUAUACUAUACAACCUACUACCUCA,0.166 ± 0.011,0.0155 ± 0.0067
GGAGUCGAUACUAUACUACCUACUACCUCA,0.19 ± 0.012,0.00591 ± 0.0029
GGAGUGGAUACUAUACAAGGUACUACCUCA,0.0661 ± 0.0076,0.00342 ± 0.0019
GGAGUGGAUACUAUACAACGUACUACCUGA,0.0131 ± 0.0034,0.00457 ± 0.0015
GGAGACCUAUGUGAUACAACCUACUACCUCA,0.0354 ± 0.0073,0.0129 ± 0.0064
GGAGAGGAUACUAUACAACCGUACUACCUCA,0.00509 ± 0.0031,0.00659 ± 0.0028
GGAGACCUAUCAAUACAACCUACUACCUCA,0.0355 ± 0.0083,0.00612 ± 0.0034
GGAGACCUUGCUAUACAACCUACUACCUCA,0.114 ± 0.022,0.00436 ± 0.004
GGAGACCAUACUAUACAAGCUACUACCUGA,0.157 ± 0.019,0.00543 ± 0.0026

Sequence,pre-steady-state target cleavage rate [1],pre-steady-state target cleavage rate [2]
GGAGACGAUACUAUACUACCUACUACCUCA,0.2 ± 0.013,0.00925 ± 0.0032
GGAGAGGUUACUAUACAACCUACUACCACA,0.0673 ± 0.0096,0.00331 ± 0.0014
GGAGACCUAUCUUUUCAACCUACUACCUCA,0.0272 ± 0.0082,0.00766 ± 0.0047
GGAGAGCGAUACUAUACAACCUACUACCUCA,0.249 ± 0.02,0.0132 ± 0.006
GGAGUGGAUACUAUACAACCUACAUCCUCA,0.00356 ± 0.0016,0.00282 ± 0.0012
GGAGACGAUACUAUACAAGGUACUACCUCA,0.0884 ± 0.013,0.00393 ± 0.0023
GGAGUGGAUACUAUACACCUACUACCUCA,0.0342 ± 0.0053,0.157 ± 0.056
GGAGACCUAACUGAUACAACCUACUACCUCA,0.183 ± 0.045,0.00745 ± 0.0044
GGAGACGAAACUAUACAACCUACUACCUCA,0.172 ± 0.022,0.0619 ± 0.022
GGAGUGCAUACUAUACAACCAACUACCUCA,0.00672 ± 0.0023,0.00484 ± 0.0026
GGAGAGGAUACUAUACAUCCUUCUACCUCA,0.0216 ± 0.0041,0.00362 ± 0.0026
GGAGACGUUACUAUACAACGUACUACCUCA,0.0206 ± 0.0027,0.00362 ± 0.0014
GGAGUGGAUACAUAUACAACCUACUACCUCA,0.114 ± 0.011,0.0717 ± 0.027
GGAGACCAUACUAUACAACCUACUACCUCA [g2:g23:cont:t1A],0.178 ± 0.023,0.0141 ± 0.0046
GGAGAGGAUACUAUACAACCUACUAUCCUCA,0.0143 ± 0.0055,0.00536 ± 0.0025
GGAGACGAUACUAUUCAACCUAGUACCUCA,0.0492 ± 0.01,0.0035 ± 0.0018
GGAGUGGAUACUAUACAACCAUACUACCUCA,0.00751 ± 0.003,0.00742 ± 0.0033
GGAGACCUUACAAUACAACGUACUACCUCA,0.0135 ± 0.0052,0.00409 ± 0.004
GGAGACCUAUGUAUACAACCUACUACCUUA,0.0696 ± 0.0086,0.00547 ± 0.0039
GGAGACGAAACAAUACAACCUACUACCUCA,0.167 ± 0.026,0.00789 ± 0.0038

Sequence,pre-steady-state target cleavage rate [1],pre-steady-state target cleavage rate [2]
GGAGACCAUACUAUCACAACCUACUACCUCA,0.136 ± 0.019,0.0399 ± 0.014
GGAGACGAUACUAUACAAGCAACUACCUCA,0.00923 ± 0.0026,0.0046 ± 0.003
GGAGACCUAUGUCAUACAACCUACUACCUCA,0.0265 ± 0.008,0.00679 ± 0.0034
GGAGACCAUACUAUUCAACGUACUACCUCA,0.019 ± 0.0049,0.00247 ± 0.0019
GGAGUCGAUACAAUACAACCUACUACCUCA,0.177 ± 0.012,0.00908 ± 0.0047
GGAGUGGAUACAAUACAAGCUACUACCUCA,0.213 ± 0.015,0.00566 ± 0.0028
GGAGACCUAUCUAUAACAACCUACUACCUCA,0.0615 ± 0.012,0.00453 ± 0.0037
GGAGUGGAUACUAUACAACCUACUACGUCA,0.0515 ± 0.0063,0.00568 ± 0.0024
GGAGACCUUACUAUACAACCUACUACCCCA,0.142 ± 0.021,0.00566 ± 0.0032
GGAGACCAUACUAUUCAACCUACUACCUCA,0.189 ± 0.016,0.0056 ± 0.0032
GGAGAGGAUACUAUACAACCUACAACCUCA,0.111 ± 0.015,0.00428 ± 0.0019
GGAGACGAUACUAUACAACCAACUACCUGA,0.00533 ± 0.0024,0.00427 ± 0.0022
GGAGACGAUACUAUCAACCUACUACCUCA,0.14 ± 0.012,0.0106 ± 0.0051
GGAGUGGAAACUAUACAACCUACUACGUCA,0.0633 ± 0.012,0.00326 ± 0.0026
GGAGACCAUACUAUACAACGUACUACCACA,0.0309 ± 0.0064,0.00321 ± 0.0029
GGAGACCUAAUAUACAACCUACUACCUCA,0.0727 ± 0.014,0.0061 ± 0.0043
GGAGACCAUACUAUACAACCUACUACCCA,0.0934 ± 0.019,0.00453 ± 0.0028
GGAGUCCUUACUAUACAACCUACUACCUCA,0.174 ± 0.011,0.0555 ± 0.021
GGAGAGGUUACUAUACAACCUACUACGUCA,0.011 ± 0.0037,0.00435 ± 0.0016
